The campaign covered roughly 360,000 compounds. About 3,500 (0.97%) were called active. Only a selection was taken, and actives are over-represented in it overall. Unmarked numbers belong to inactive results.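 Rule for the calls: active = activation above a per-plate cutoff, the mean activation of sample wells on that plate plus 3 SD (cut at about 8% in these data); inactive = the rest.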
The molecules below were run against Melanocortin receptor 4 (Homo sapiens) (UniProt P32245) (assay: activators of MC4R beta-arrestin recruitment – cell-based, luminescence, agonist arm of biased-ligand search, primary screen (AID 540308)). Settings: U2OS MC4R beta-arrestin complementation, at 8.9 µM, hits give high values, percent of melanotan II response, DMSO zero.
Chain of Melanocortin receptor 4 (Homo sapiens) (P32245 whole entry, looked up): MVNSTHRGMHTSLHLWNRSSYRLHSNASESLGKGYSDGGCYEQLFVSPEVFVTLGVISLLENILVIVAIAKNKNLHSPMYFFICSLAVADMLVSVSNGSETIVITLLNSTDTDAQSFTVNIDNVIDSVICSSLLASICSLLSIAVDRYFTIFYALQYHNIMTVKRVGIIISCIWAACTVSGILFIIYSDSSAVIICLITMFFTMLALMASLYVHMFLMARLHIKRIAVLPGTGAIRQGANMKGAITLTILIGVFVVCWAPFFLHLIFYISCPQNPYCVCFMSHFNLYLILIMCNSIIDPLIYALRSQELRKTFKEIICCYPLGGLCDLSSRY

Row | SMILES | activation
1 | Cc1ccc(S(=O)(=O)N/N=C\c2cc3c(cc2[N+](=O)[O-])OCO3)cc1 | -2.43%
2 | COCCN(CC(=O)Nc1ccccc1C)S(=O)(=O)c1ccc(S(=O)(=O)N2CCCC2)cc1 | -3.53%
3 | CCN(c1ccccc1)S(=O)(=O)c1ccc(C(=O)Nc2ccccc2OC)cc1 | 0.77%
4 | Cc1ccc(-n2cc3ccc([N+](=O)[O-])cc3n2)cc1 | 16.1% (active)
5 | Cc1ccc(-n2c(SCC(=O)Nc3ccc4c(c3)OCO4)nnc2-c2ccccn2)cc1 | 1.14%
6 | COc1cccc(OC)c1C(=O)NC(=S)Nc1ccc(N2CCOCC2)c(Cl)c1 | -1.34%
7 | COc1cc2ccccc2cc1C(=O)Nc1ccncc1 | -0.89%
8 | Cc1ccc(C2(C(F)(F)F)N=C3Sc4cc(C)cc(C)c4N3C(=O)N2)cc1 (configuration not stated) | -0.99%
9 | Cc1ccc(C(=O)Nc2c(C#N)c(C)c(C)n2Cc2ccccc2)cc1 | 0.7%
10 | Cc1ccc(C)c(N2CCN(S(=O)(=O)c3ccc4c(c3)oc(=O)n4C)CC2)c1 | -1.63%
11 | O=C(OC12CC3CC(CC(C3)C1)C2)c1ccc(NCc2cc(O)ccc2O)cc1 | 18.7% (active)
12 | COc1cccc(CNC(=O)c2nnn(CC(=O)Nc3cc(C)ccc3C)c2N)c1 | 3.53%
13 | Nc1nnn(CC(=O)N/N=C/c2ccccc2)n1 | -0.81%
14 | O=c1c2c(-c3ccccc3)ccnc2[nH]n1-c1ccccc1 | -0.95%
15 | CCc1nc2c(OCCc3cccc(OC)c3)cccn2c1N(C)C(=O)c1ccc(C)cc1 | -0.79%
16 | CC(=O)Nc1ccc(-c2cn3cccnc3n2)cc1 | -2.81%
17 | CCCCCCCCCCOC(=O)Cn1c(COc2ccc(C)cc2)[n+](C)c2ccccc21 | 16.7% (active)
18 | COc1cc(SC)ccc1C(=O)Nc1nc(C)cs1 | -0.94%
19 | COCCNc1ncnc2c1ncn2[C@H]1CN(CCN2CCOCC2)C[C@@H](CO)O1 | -1.53%

Row | SMILES | activation
20 | Cc1nn(-c2ccccc2)c(Cl)c1/C=N/NC(=O)c1nn(C)cc1[N+](=O)[O-] | -2.85%
21 | COc1cc(/C=C(\C#N)C(=O)Nc2ccc3ccccc3c2)c([N+](=O)[O-])cc1OC | 20.1% (active)
22 | C#Cc1ccc(NC(=O)C2(C)CCN2C(=O)Cc2ccc(-c3ccccc3)cc2)cc1 (configuration not stated) | 0.34%
23 | CCCCN1CC(C)(C)[C@H](CC(=O)Nc2ccc(Br)cc2)C1=O | 14.2% (active)
24 | CCOC(=O)c1c(-c2ccccc2)oc2cc(Br)c(O)c(C=O)c12 | 48% (active)
25 | COc1cccc(NC(=O)C2(C)CCN2Cc2ccccc2Cl)c1 (configuration not stated) | 2.88%
26 | COC(=O)c1ccccc1NC(=O)CSc1nnnn1C | -1.06%
27 | CC1(C(=O)Nc2ccccc2Br)CCN1C(=O)CC1CC1 (configuration not stated) | 1%
28 | CCOc1ccc(/C=N/NC(=O)C(C)Sc2ccccn2)cc1OCC (configuration not stated) | 2.39%
29 | CCN(c1ccccc1)S(=O)(=O)c1ccc(NC(=O)C(C)(C)C)cc1 | -0.35%
30 | Cc1ccc(S(=O)(=O)N(C)C)cc1NC(=O)COC(=O)c1c(C)noc1C | -0.85%
31 | S=C(Nc1ccccc1)Nc1ccc2ccccc2c1 | 0.79%
32 | CCOC(=O)N/N=C/c1cn(Cc2ccccc2Cl)c2ccccc12 | -2.13%
33 | CCOCC(=O)Nc1cc(OC)c(Cl)cc1OC | -0.35%
34 | CC12CCC(=O)C=C1CCC1C2C(O)CC2(C)C1CCC2(O)C(O)CO (configuration not stated) | -0.23%
35 | CCN1CCC2(CC1)N=C(c1ccc(F)cc1)C(=S)N2C(=O)c1ccc(C)cc1 | 11.5% (active)
36 | CSc1ccc(CN2CCC2(C)C(=O)NCc2ccccc2Br)cc1 (configuration not stated) | 0.53%
37 | CCCNC(=O)c1cc(C2CCCCN2S(=O)(=O)c2ccc(C#N)cc2)on1 (configuration not stated) | 0.19%
38 | Cc1cccc(-c2cnc(C(O)c3ccc4ccccc4c3)[nH]2)c1 (configuration not stated) | 3.46%

Row | SMILES | activation
39 | CCCNC(=O)C1(C)CCCN(Cc2c(C)nn(-c3ccccc3)c2C)C1 (configuration not stated) | 0.24%
40 | CCCNS(=O)(=O)c1ccc2c(c1)CCCN2C(C)=O | -3.18%
41 | COc1ccc(C(CCNCc2ccccc2F)c2ccc(F)cc2)cc1 (configuration not stated) | 2.17%
42 | O=C1N/C(=C/c2cccn2-c2ccccc2)C(=O)N1c1cccc(Cl)c1 | 30.7% (active)
43 | O=C(NC(c1ccc(-c2ccccc2)cc1)c1cnccn1)C1CCN(CCOc2ccc(Cl)cc2Cl)CC1 (configuration not stated) | 18% (active)
44 | CCCNC(=O)C1(C)CCN(C(=O)c2ccccc2OC(F)(F)F)C1 (configuration not stated) | 0.4%
45 | CCN(CC)c1ccc(C(=O)N/N=C/c2ccc(N3CCOCC3)cc2)cc1 | 26.7% (active)
46 | Cc1cc(OCc2cc(C(=O)NCc3cc(C(C)C)no3)no2)cc(C)c1Cl | 10% (active)
47 | CN(C(=O)CN1CCN(c2cc(-c3ccc(OCc4ccccc4)cc3)ncn2)CC1)c1ccccc1 | -0.62%
48 | O=C(N[C@@H](Cc1ccccc1)C(=O)OCc1ccccc1)c1nc[nH]c1C(=O)NC1CCNCC1 | -0.82%
49 | Cc1ccc(S(=O)(=O)NCCC(=O)Nc2cccc(S(N)(=O)=O)c2)cc1C | -1.36%
50 | CC(C)OC(=O)c1ccc(NCc2cc(O)ccc2O)cc1Cl | -0.65%
51 | COc1ccc(C)c(Cn2c(-c3nonc3N)nc3ccccc32)c1 | 12.1% (active)
52 | Clc1ccc2nc(-c3ccccc3)nc(C(Cl)Cl)c2c1 | 1.35%
53 | CC(C)c1cccc(-c2csc(C(O)c3ccccc3)n2)c1 (configuration not stated) | 5.31%
54 | O=C(Nc1ccc(Cl)cn1)c1ccc2c(c1)OCCO2 | 0.85%
55 | O=C(COC(=O)Cn1cnc2ccccc21)Nc1cccc2c1C(=O)c1ccccc1C2=O | -2.17%
56 | O=C(COC(=O)c1ccccc1)Nc1ccccc1Sc1ccccc1 | -0.01%
57 | CC(=O)NN=C(C)c1ccc(NC(=O)C2CC2)cc1 | -0.71%

Source: PubChem BioAssay AID540308 (The Scripps Research Institute Molecular Screening Center, 2011)
